Results reported in the supplement of paper PMC12632987.
Over roughly 4,500 sequences, “median log2 fold change of GCK-ALFA target abundance (FLAG IP / Myc IP barcode read proportion)” has its median near 0.078; the lowest 2% begin near -0.6. Many of the other results were omitted from the sample, so the lowest values are more common in it than they were.

B1: GBRAP_196_5416 (protein)
chain: KYLEEIKELEKESEEEVKDIELSDWTIVVNFTPENLEEEAEKTAEIAKDLGNPEIVIVHDGTLEEMLEALKLLREKLKEKGVVSKISVDSRAREEAEEKA
B2: GBRAP_84_7000 (protein)
chain: MREEEIEKLVDYLAENSSLELLKKLYVYLLLKNDNKGATRLLSYLLEKDPEAAAEALDKATEAALEEKEEEVKKELLELAKKEGEEIYKKVKKLIELLEE
B3: GBRAP_160_4655 (protein)
chain: SAELEELLEKIREIFEEALEMMKGETHEQRVAIARVMKGDVILLLEESPSVSDETVDEVDEVMDELVETIEENPDWTDEEIEEKIDEALEEIEEILEEDF
B4: GBRAP_11_2732 (protein)
chain: KKEKLEEIRELAERLAELLQRLIEEGPEDEELRREAEEQLRKLEELVKEYGDEDLKKLVEIIREEWERAQEDPETAVEHLRNALAAARVLAGQVLLEIEE
B5: GBRAP_128_3559 (protein)
chain: SVEERVEKAKELLEKIKNSDVEEARKYAEELAKLLEEADEESLEAIVETILERLPELSVEHLDVLADVFRERIPEADPRTAEALAEIQVEALNEAEEKEE
B6: GBRAP_128_3586 (protein)
chain: SVEAVRAETRALMAAMKTADDATAKALATELAARFTTLSLEEAEAAAEVIEEELPGLSAEHLDILADALRAALPAMTPEKAELAADVLVAALNEAEEKDE
B7: GBRAP_166_4874 (protein)
chain: GLEELLEKARKEIRELLKKASEADDEERVELYIEIGEIIEELREAGAPKEAILELVREALKEAKELGLDVRLLAGIIINVTDFDEEEIDELDKIVEEVLK
B8: GBRAP_11_2667 (protein)
chain: KKEVYKKAAELAKELAKTVKKLIEEGIDNEELIKKAEELLKELKELAKKELDKASQKEVEVLEEIWKEAKEDKENSLKYWELLLAGARVLEGNFLLEYDE

molecular target: GABARAP, O95166; assay: median log2 fold change of GCK-ALFA target abundance (FLAG IP / Myc IP barcode read proportion) (log2 ratio); each designed protein is fused to an ALFA-tag nanobody in HEK293 cells to bring the named protein to FLAG-tagged glucokinase (GCK); Myc marks an untargeted standard; higher = target protein stabilised (more abundant); details: target protein: 3xFLAG-MCP-GCK-ALFA reporter; HEK293 landing pad (RPLP)
In short: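 An ALFA-nanobody-fused binder library was recombined into HEK293 landing-pad cells and induced with 2 μg mL^−1 doxycycline. Cells were transfected with a plasmid expressing a FLAG-tagged target and a Myc-tagged standard. After 48 h, lysates underwent anti-FLAG and anti-Myc immunoprecipitation, and circular RNA barcodes were reverse transcribed, amplified and sequenced. Target abundance is the per-binder median log2 ratio of FLAG to Myc barcode read proportions. Barcodes needed ≥10^−7 proportion in both replicates, binders ≥3 barcodes per replicate, and a 10^−6 pseudocount was added; the two replicates were pooled.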

Sequence of GABARAP, O95166 (O95166 whole entry, the tested form may be a part): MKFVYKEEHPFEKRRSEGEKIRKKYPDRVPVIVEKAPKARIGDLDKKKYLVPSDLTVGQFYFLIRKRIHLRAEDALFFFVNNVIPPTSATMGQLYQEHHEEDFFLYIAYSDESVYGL

Question: With B1 as the binder, how does the “median log2 fold change” value read?
Answer: 0.451

Question: B2 was tested. Which “median log2 fold change” value did it give?
Answer: 0.0601

Question: For B3, which “median log2 fold change” value is on record?
Answer: -0.612

Question: B4 was tested. Which “median log2 fold change” value did it give?
Answer: 0.303

Question: For B5, which “median log2 fold change” value is on record?
Answer: 0.095

Question: How did the “median log2 fold change” value turn out when B6 was run?
Answer: 0.296

Question: B7 was tested. Which “median log2 fold change” value did it give?
Answer: 0.0131

Question: With B8 as the binder, how does the “median log2 fold change” value read?
Answer: -0.102
